Reference: PubChem BioAssay
Activity calls are given as the source filed them.

How the values were obtained:
[1] = system: Plasmodium falciparum Sir2 (PF13_0152, Sir2A); experiment: Plasmodium falciparum Sir2A binding compounds – biochemical, small-molecule microarray, 635 nm fluorescence, primary screen (AID 1098); conditions: fluorescence 635 nm, higher = more signal;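 note: score merges spot fluorescence intensity with its signal-to-noise ratio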
[2] = probe aDKK1 binding to arrayed compounds – biochemical, biotinylated probe, 635/667 nm fluorescence, primary screen (AID 1099); conditions: small-molecule microarray, higher = more signal;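 note: score merges 667nm spot fluorescence with signal to noise across triplicate slides; reference of the scale not given here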
[3] = probe aCHRDL2 binding to arrayed compounds – biochemical, biotinylated probe, 635/667 nm fluorescence, primary screen (AID 1100); conditions: small-molecule microarray, higher = more signal
[4] = change in splice reporter luminescence, either direction, cell-based, HEK293, spliceosome inhibition project, primary screen (AID 1101); conditions: HEK293 splicing luciferase reporter, 24 h, higher = more signal, called active from +8 up or from −8 down;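 note: HEK293 cells carrying a splicing-competent luciferase reporter gene; test concentration not given here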
[5] = target: Fibroblast growth factor 10 (Homo sapiens) (UniProt O15520); experiment: compounds binding fibroblast growth factor 10 – biochemical, small-molecule microarray, 635 nm fluorescence, primary screen (AID 1102); conditions: FGF10 binding, fluorescence 635 nm, higher = more signal
[6] = system: glycogen synthase kinase-3 (GSK3A per assay name; protocol says GSK3B); experiment: compounds binding glycogen synthase kinase-3 – biochemical, small-molecule microarray, 635 nm fluorescence, GSK3A, primary screen (AID 1103); conditions: fluorescence 635 nm, higher = more signal; note: the record names both GSK3A and GSK3B
[7] = target: Epidermal growth factor receptor (Homo sapiens) (UniProt P00533); experiment: compounds binding epidermal growth factor receptor – biochemical, small-molecule microarray, 635 nm fluorescence, primary screen (AID 1104); conditions: EGFR binding, higher = more signal;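 note: score merges 667 nm emission intensity with spot signal to noise over triplicate slides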
[8] = target: Follistatin-related protein 3 (Homo sapiens) (UniProt O95633); experiment: compounds binding follistatin-related protein 3 – biochemical, small-molecule microarray, 635 nm fluorescence, primary screen (AID 1105); conditions: FSTL3 binding, higher = more signal;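 note: score merges emission near 667 nm and signal to noise per printed spot across three slides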
[9] = target: Dickkopf-related protein 1 (Homo sapiens) (UniProt O94907); experiment: small molecules binding DKK1 protein – biochemical, small-molecule microarray, 635 nm fluorescence scan, primary screen (AID 1106); conditions: higher = more signal;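 note: score merges emission near 667 nm with signal to noise over three replicate slides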
[10] = system: Inhibin beta A chain (activin A); experiment: small molecules binding activin A – biochemical, small-molecule microarray, 635 nm fluorescence scan, primary screen (AID 1107); conditions: INHBA, higher = more signal;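 note: mouse activin A protein probed at 4.33 µg/mL on printed slides; score merges bound-protein fluorescence near 667 nm with spot signal-to-noise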

Chain of Follistatin-related protein 3 (Homo sapiens) (O95633 whole entry, looked up): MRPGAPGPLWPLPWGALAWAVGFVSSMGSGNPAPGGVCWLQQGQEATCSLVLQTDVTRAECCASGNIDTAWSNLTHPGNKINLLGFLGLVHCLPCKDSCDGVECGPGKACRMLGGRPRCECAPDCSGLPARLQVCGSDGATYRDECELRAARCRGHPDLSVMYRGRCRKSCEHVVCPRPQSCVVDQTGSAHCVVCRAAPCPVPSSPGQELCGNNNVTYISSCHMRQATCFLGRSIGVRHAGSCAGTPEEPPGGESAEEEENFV
Chain of Fibroblast growth factor 10 (Homo sapiens) (O15520 whole entry, looked up): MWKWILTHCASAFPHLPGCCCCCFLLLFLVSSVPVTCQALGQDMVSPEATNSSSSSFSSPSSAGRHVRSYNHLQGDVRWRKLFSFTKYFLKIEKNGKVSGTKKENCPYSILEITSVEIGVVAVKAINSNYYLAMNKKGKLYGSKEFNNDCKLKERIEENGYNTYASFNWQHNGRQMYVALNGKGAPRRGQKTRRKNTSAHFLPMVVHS
Chain of Dickkopf-related protein 1 (Homo sapiens) (O94907 whole entry, looked up): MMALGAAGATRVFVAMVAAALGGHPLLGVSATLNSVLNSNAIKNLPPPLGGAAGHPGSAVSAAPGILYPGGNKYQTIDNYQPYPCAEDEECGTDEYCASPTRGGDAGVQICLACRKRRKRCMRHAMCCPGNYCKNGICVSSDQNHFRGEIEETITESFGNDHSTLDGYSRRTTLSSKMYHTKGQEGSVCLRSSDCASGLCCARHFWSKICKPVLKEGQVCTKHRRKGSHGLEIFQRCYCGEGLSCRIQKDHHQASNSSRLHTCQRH
Chain of Epidermal growth factor receptor (Homo sapiens) (P00533 whole entry, looked up): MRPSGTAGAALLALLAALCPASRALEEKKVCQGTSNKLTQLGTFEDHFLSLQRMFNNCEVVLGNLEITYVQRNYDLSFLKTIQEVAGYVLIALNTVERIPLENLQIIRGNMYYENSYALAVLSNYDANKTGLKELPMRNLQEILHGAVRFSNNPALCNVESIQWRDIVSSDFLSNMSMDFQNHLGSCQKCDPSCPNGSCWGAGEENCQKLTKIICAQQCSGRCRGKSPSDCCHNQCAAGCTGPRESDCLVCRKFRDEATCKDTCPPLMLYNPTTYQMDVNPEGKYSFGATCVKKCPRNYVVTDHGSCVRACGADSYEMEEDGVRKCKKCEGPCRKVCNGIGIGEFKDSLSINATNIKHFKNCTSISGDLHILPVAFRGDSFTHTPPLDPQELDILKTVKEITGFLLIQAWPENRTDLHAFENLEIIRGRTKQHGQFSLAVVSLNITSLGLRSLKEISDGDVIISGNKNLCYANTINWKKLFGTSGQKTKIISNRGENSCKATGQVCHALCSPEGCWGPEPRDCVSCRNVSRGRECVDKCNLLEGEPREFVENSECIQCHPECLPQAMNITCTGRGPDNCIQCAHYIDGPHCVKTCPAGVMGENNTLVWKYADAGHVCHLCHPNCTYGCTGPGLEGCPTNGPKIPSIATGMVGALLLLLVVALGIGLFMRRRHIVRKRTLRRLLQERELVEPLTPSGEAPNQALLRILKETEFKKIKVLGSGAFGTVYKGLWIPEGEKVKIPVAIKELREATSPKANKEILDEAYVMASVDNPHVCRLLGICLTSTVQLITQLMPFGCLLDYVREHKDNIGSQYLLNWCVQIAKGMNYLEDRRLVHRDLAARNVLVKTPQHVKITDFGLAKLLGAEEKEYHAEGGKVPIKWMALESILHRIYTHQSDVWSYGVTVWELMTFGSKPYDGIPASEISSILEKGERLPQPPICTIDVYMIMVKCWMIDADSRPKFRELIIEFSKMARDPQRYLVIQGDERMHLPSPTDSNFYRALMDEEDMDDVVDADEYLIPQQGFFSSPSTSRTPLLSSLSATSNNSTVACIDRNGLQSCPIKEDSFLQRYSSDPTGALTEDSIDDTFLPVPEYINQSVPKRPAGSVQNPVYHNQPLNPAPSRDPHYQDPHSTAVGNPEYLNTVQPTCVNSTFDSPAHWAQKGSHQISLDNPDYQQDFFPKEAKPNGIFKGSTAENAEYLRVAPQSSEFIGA

Row | SMILES | composite z-score [1] | composite z-score [2] | composite z-score [3] | z-score [4] | composite z-score [5] | composite z-score [6] | composite z-score [7] | composite z-score [8] | composite z-score [9] | composite z-score [10]
1 | CCOC(=O)C[C@H]1[C@H](OC(=O)c2ccc(C(=O)c3ccccc3)cc2)[C@@H](NC(=O)c2ccccc2)c2cc(OCCCO)ccc2N1C(=O)c1ccccc1 | 0.576 | 0.188 | -0.0053 | 0.0733 (inactive) | 0.656 | 0.0643 | 0.168 | 0.84 | 0.112 | 0.136
2 | COCCCNC(=O)[C@@]1(Sc2ccc(C)cc2)CC(=O)N(Cc2ccccc2Cl)[C@@H]1c1ccc(CO)cc1 | 1.36 | 0.0942 | 0.0166 | -0.87 (inactive) | 0.977 | 0.56 | 0.491 | 1.36 | 0.553 | 0.595
3 | CC(CO)N1C(=O)[C@@H]2C3C(=O)OCCC/C=C\[C@H]3OC23C=CCN(CCN2CCOCC2)C(=O)[C@@H]13 (stereo not given in full) | 0.238 | -0.412 | -0.48 | -0.669 (inactive) | 0.516 | 0.494 | -0.493 | 0.124 | 0.281 | 0.693
4 | COCCOC(=O)N1C(=O)[C@@]2(c3cc(C#CC4=CCCCC4)ccc31)[C@H](C(N)=O)[C@H]1C(=O)O[C@H](c3ccccc3)[C@H](c3ccccc3)N1[C@@H]2c1ccc(O)cc1 | 1.61 | 0.0331 | 0.275 | -1.18 (inactive) | 1.15 | 0.96 | 0.586 | 0.829 | 0.318 | 0.787
5 | O=C1OCCC/C=C\[C@H]2OC34C=CCN(c5ccc6ccccc6c5)C(=O)[C@H]3N(CCCCCO)C(=O)[C@@H]4C12 (stereo not given in full) | 0.227 | -0.319 | 0.364 | -0.447 (inactive) | -0.862 | -1.35 | -0.756 | -0.613 | -0.974 | 0.633
6 | Cc1ccc(C2C3C(=O)CC4C(=O)N(c5ccccc5)C(=O)C4C3CN2S(=O)(=O)c2ccc(C)cc2)cc1 (stereo not given) | 0.0792 | 1.24 | 1.05 | 0.495 (inactive) | 0.924 | 0.816 | 0.381 | 0.773 | 0.112 | 0.385
7 | CC(C)C(=C=CC[C@H](O)c1ccc(CO)o1)CCO | 0.458 | -0.288 | -0.471 | 0.241 (inactive) | 0.494 | 0.621 | -0.115 | 0.402 | 0.0097 | 0.411
8 | O=C1C2C=CC(C(O)COCc3ccccc3)N(Nc3ccc([N+](=O)[O-])cc3)C2C(=O)N1c1ccccc1 (stereo not given) | 1.06 | 0.735 | 0.889 | -1.44 (inactive) | 1.05 | 1.32 | 0.42 | 1.22 | 0.111 | 0.976
9 | C#CCNCc1ccccc1 | -0.375 | -0.192 | -0.288 | 0.258 (inactive) | 0.2 | 0.539 | 0.397 | 0.349 | 0.183 | 0.209
10 | C=CCN(Cc1ccccc1)C(=O)C(c1cccs1)N(C(=O)/C=C\C(=O)O)c1ccc(CCOCCO)cc1 (stereo not given) | 1.33 | -0.291 | 0.486 | -1.2 (inactive) | -2.15 | -1.28 | -1.43 | -1.27 | -2.18 | -0.753
11 | CCCC[C@@H]1C[C@H]1[C@@H](NC(=O)c1cccnc1)c1ccc(Cl)cc1 | -1.89 | 0.636 | 1.38 | -2.46 (inactive) | -2.18 | -2.37 | -2.19 | -2.37 | -2.48 | 0.0159
12 | CN(C)C(=O)[C@]1(Cc2ccccc2)N=C(c2ccc(OCCCO)cc2)O[C@@H]1c1ccccc1N=[N+]=[N-] | 0.684 | 0.74 | 1.05 | -0.968 (inactive) | 1.5 | 1.3 | 0.382 | 0.817 | 0.173 | 1.25
13 | C=C(CCCC)C(=O)CC[C@@H](OC(C)=O)c1ccc(CO)o1 | 1.24 | -0.269 | -0.457 | 0.251 (inactive) | 1.12 | 0.179 | -0.353 | 0.523 | 0.0693 | 0.945
14 | CN1C(=O)C2C=CC(C(O)c3c(F)cccc3Cl)N(NC(=O)OC(C)(C)C)C2C1=O (stereo not given) | 1.39 | 0.868 | 1.09 | 1.7 (inactive) | 0.458 | 0.891 | 0.307 | 0.649 | -0.438 | 0.449
15 | CC(c1ccccc1)C(O)C1C=CC2C(=O)N(c3ccccc3)C(=O)C2N1Nc1ccccc1 (stereo not given) | 1.18 | 0.807 | 0.818 | -0.716 (inactive) | 1.4 | 0.297 | 0.177 | 1.46 | -0.0656 | 0.215
16 | COc1ccc([C@H]2OC[C@@H]3CCC(=O)N32)cc1 | 0.178 | -0.235 | -0.374 | -0.00375 (inactive) | 0.66 | 1.17 | 0.339 | 0.954 | 0.294 | 0.0892

Row | SMILES | composite z-score [1] | composite z-score [2] | composite z-score [3] | z-score [4] | composite z-score [5] | composite z-score [6] | composite z-score [7] | composite z-score [8] | composite z-score [9] | composite z-score [10]
17 | COCCOC(=O)N1C(=O)[C@@]2(c3cc(C#CCCO)ccc31)[C@H](c1ccc(OCCO)cc1)N1[C@H](c3ccccc3)[C@H](c3ccccc3)OC(=O)[C@H]1[C@@H]2C(N)=O | 0.923 | 0.0909 | -0.0603 | -1.59 (inactive) | 0.874 | 1.3 | 0.587 | 0.829 | 0.441 | 0.257
18 | CC(C)CCC[C@@H](C)[C@H]1CC[C@@]2(C)C3=C(CC[C@]12C)[C@@]1(C)CC[C@H](OC(=O)c2ccc(C(F)(F)F)nc2)C(C)(C)C1CC3 (stereo not given in full) | 0.22 | -0.514 | -0.491 | -0.895 (inactive) | 0.595 | 0.714 | 0.471 | 0.627 | 0.418 | -0.0544
19 | C=CCC(OC(C)=O)[C@@H]1[C@@H](N(Cc2cc3ccccc3o2)C(=O)Cc2ccc(OC)cc2)c2cc(OCCCO)ccc2N1C(=O)c1ccc2ccccc2c1 (stereo not given in full) | 1.02 | -0.172 | 0.395 | -0.564 (inactive) | -0.0205 | -0.683 | -0.536 | -0.0573 | -0.306 | 1.16
20 | C=CC[C@@]1(C(=O)N2CCCCC2)N=C(c2ccc(OCCCO)cc2)O[C@@H]1c1ccccc1CN=[N+]=[N-] | 1.23 | 0.952 | 1.04 | -0.431 (inactive) | 0.666 | -0.0684 | 0.17 | 1.15 | -0.187 | 0.711
21 | [N-]=[N+]=Nc1ccccc1C[C@]1(C(=O)N2CCCCC2)COC(c2ccc(OCCCO)cc2)=N1 | -0.315 | 0.149 | 0.89 | -0.806 (inactive) | 1.28 | 1.3 | -0.214 | 0.615 | -0.482 | 1.01
22 | C=CCOC(=O)[C@H]1[C@@H]2C(=O)O[C@@H](c3ccccc3)[C@@H](c3ccccc3)N2[C@@H](c2ccc(OCCOC(=O)[C@@H]3C[C@@H]4C(=O)N5CCC[C@H]5C(=O)N4[C@@H]3c3cccc(OCCO)c3)cc2)[C@]12C(=O)Nc1ccc(I)cc12 | 1.59 | -0.214 | -0.158 | 0.0567 (inactive) | 1.42 | 1.15 | 0.702 | 1.39 | 1.2 | 0.76
23 | CCCCC(=C=CC[C@@H](O)c1cccc(OCCO)c1)C[C@@H](O)c1ccccn1 | 1.6 | -0.132 | -0.387 | -0.123 (inactive) | 1.06 | 0.839 | -0.181 | 1.07 | 0.168 | 0.869
24 | Cc1ccc(S[C@]2(C(=O)O)CC(=O)N(Cc3ccccc3C(F)(F)F)[C@@H]2c2ccc(CO)cc2I)cc1 | -0.135 | -0.537 | 0.337 | -1.15 (inactive) | -0.39 | -0.518 | -1.11 | -1 | -1.28 | 1.16
25 | C=C(/C(=C/C[C@H](OC(=O)c1ccncc1)c1ccc(OCCO)cc1)c1cc(C(=O)OC)ccc1OC)C(C)C | 0.569 | 0.031 | 0.244 | -0.821 (inactive) | 1.42 | -0.534 | -0.114 | 0.487 | 0.178 | 1.13
26 | CCN(CC)c1ccc(N2CC=CC34O[C@@H]5C=CCOC(=O)[C@@H]5[C@H]3C(=O)N(CCCCCCO)[C@@H]4C2=O)cc1 (stereo not given in full) | 1.85 | -0.131 | 0.844 | -0.93 (inactive) | -0.655 | -0.559 | -0.366 | -0.406 | -0.863 | 1.17
27 | O=C1[C@H]2C=C(Br)[C@H](C[C@@H]2OCCCCCCO)[C@@]12CO2 | 1.21 | -0.142 | -0.0272 | 0.428 (inactive) | -0.117 | -0.363 | -0.0491 | -0.154 | -0.0712 | 1.61
28 | COC(=O)[C@]1(CCC(=O)OC(C)(C)C)N=C(c2ccc(OCCCO)cc2)O[C@@H]1c1ccccc1 | 1.37 | 0.46 | 0.779 | -0.783 (inactive) | -0.361 | -0.495 | -0.754 | -0.577 | -0.563 | -0.0102
29 | C=CC[C@]1(C(=O)NCc2ccccc2)N=C(c2ccc(OCCCO)cc2)O[C@H]1c1ccccc1CN=[N+]=[N-] | 1.51 | 0.709 | 0.899 | -0.169 (inactive) | 1.19 | 1.24 | 0.171 | 1.39 | 0.607 | 0.835
30 | COC(=O)[C@@]1(CCC(=O)OC(C)(C)C)N=C(c2ccc(OCCCO)cc2)O[C@H]1c1ccccc1 | 1.22 | 0.592 | 0.997 | 0.509 (inactive) | -0.19 | -0.0344 | -1.03 | -0.808 | -0.239 | 0.501
31 | CC(C)OC(=O)C=C1C[C@@H](c2cccc(Cl)c2)O[C@@H](c2cccc(Cl)c2)O1 | 1.31 | 0.471 | 1.11 | 1.35 (inactive) | 0.31 | 0.651 | -1.18 | -0.901 | -1.42 | 1.24
32 | COC(=O)C[C@H]1O[C@@H](CCc2ccccc2)[C@@H](C)[C@@H]1[Si](C)(C)c1ccc(OC)cc1 | -1.04 | -0.0884 | -0.149 | 0.0234 (inactive) | -0.587 | -1.04 | 0.239 | -0.232 | 0.149 | 0.0026
